# WRN helicase inh: blocks human WRN helicase | Q14191 | WRN helicase unwinding, fluorescent forked duplex, kinetic | Potency, µM (series often up to 114 µM), actives largely listed as inhibitors | hit rate 0.46% among 360,000; also: nearly all actives have a fitted effect of over 55% in size
#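 Kinetic red-fluorescence monitoring (525/598 nm) tracks WRN helicase activity after 100 nM fluorophore-quencher forked duplex and 2 mM ATP are added to 20 nM enzyme pretreated 15 min at room temperature with compound.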
# RECQ1 inh-1: inhibitors of human RECQ1 DNA helicase | hit rate 0.54% among 240,000 | AID 2549 | Potency, µM (series often up to 57.3 µM), usual class: inhibitors | P46063 | RECQ1 DNA unwinding, red fluorescence kinetic read; also: nearly all actives have a fitted effect of over 30% in size
#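 50 nM RECQ1T1 preincubated 15 min with compound in Tris pH 8.0 buffer with MgCl2, DTT, Tween-20 and 2.5 ug/ml poly(dI-dC); started with 200 nM TAMRA/BHQ-2 forked duplex and 2 mM ATP. Unwinding read as fluorescence (525/598 nm), two reads 2 h apart.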
# FEN1 inh: blocks human flap endonuclease 1; Recombinant FEN1 flap cleavage, fluorescence, 15 min; Potency, µM (series often up to 114 µM), usual class: inhibitors; hit rate 0.35% among 390,000; also: nearly all actives have a fitted effect of over 65% in size
# Target sequence (P39748 whole entry, looked up): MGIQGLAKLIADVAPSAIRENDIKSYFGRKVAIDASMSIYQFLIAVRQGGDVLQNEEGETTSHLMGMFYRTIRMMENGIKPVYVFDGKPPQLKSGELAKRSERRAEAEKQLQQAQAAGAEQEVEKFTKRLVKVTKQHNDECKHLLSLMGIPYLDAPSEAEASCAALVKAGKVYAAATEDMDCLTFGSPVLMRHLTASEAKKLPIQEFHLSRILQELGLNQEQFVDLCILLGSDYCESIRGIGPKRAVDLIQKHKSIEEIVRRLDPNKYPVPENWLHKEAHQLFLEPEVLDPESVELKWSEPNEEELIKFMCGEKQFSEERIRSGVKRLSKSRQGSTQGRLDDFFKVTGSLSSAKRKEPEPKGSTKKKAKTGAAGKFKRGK
#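 Potency values derive from four-parameter Hill fits of normalized qHTS data. The reaction used 10 nM FEN1 preincubated 15 min at room temperature with compound, then 50 nM DNA substrate, read at 0 and 15 min.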
# APE1 inh: APE1 (human) endonuclease inhibition; P27695; recombinant APE1, TAMRA/BHQ-2 abasic DNA cleavage fluorescence; Potency, µM (doses to about 65.8 µM), usual class: inhibitors; hit rate 0.35% among 350,000; also: nearly all actives have a fitted effect of over 55% in size
# Target sequence (P27695 whole entry, looked up): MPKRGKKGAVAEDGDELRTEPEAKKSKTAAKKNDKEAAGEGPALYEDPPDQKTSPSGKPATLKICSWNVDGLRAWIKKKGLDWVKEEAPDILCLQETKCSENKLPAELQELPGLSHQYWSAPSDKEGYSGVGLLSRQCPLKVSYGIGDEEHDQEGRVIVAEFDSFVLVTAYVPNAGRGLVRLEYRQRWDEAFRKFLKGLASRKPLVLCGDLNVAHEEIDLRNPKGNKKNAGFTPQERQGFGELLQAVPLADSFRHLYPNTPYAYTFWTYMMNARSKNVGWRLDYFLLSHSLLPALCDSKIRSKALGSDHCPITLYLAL
#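 Endonuclease cleavage of a quenched abasic-site DNA duplex (50 nM) by APE1 (0.75 nM) was tracked by TAMRA dequenching. Compounds were preincubated with enzyme 15 min at room temperature; data normalized to buffer-only and DMSO wells plus NSC13755 control.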
# BLM inh: blocks DNA unwinding by human BLM helicase; P54132; recombinant BLM DNA unwinding, fluorescence dequenching; Potency, µM (highest dose often 56.1 µM), most hits filed as inhibitors; hit rate 0.2% among 350,000; also: nearly all actives have a fitted effect of over 35% in size
# RECQ1 inh conf: confirmation of human RECQ1 helicase inhibitors | shares compounds with RECQ1 inh-1 | Potency, µM (titrated, usually from 229 µM), most hits filed as inhibitors | hit rate 28% among 610 | AID 2708 | RECQ1 helicase DNA unwinding, fluorescence; also: nearly all actives have a fitted effect of over 45% in size
# RECQ1 ADP FP: counter-screen for RECQ1 inhibitors: ADP displacement. shares compounds with RECQ1 inh-1. Potency, µM (doses to about 228 µM), actives largely listed as inhibitors. hit rate 27% among 530. ADP fluorescence polarization displacement counterscreen; also: nearly all actives have a fitted effect of over 45% in size
# RECQ1 inh-2: blocks human RECQ1 DNA unwinding; shares compounds with RECQ1 inh-1; recombinant RECQ1 DNA unwinding, red fluorescence; Potency, µM (titrated, usually from 119 µM), usual class: inhibitors; hit rate 15% among 1,100; also: nearly all actives have a fitted effect of over 50% in size
# Numbers stand for hits; 0 = inactive; ? = inconclusive; - = no result given; + = active, no number. Sampled rows, rich in hits. Any-hit rate of the full collection: about 0.87%. Calls follow the shape of the dose curve; as a rule, active = well fitted curve in the direction sought with a large enough effect; inconclusive = small, poorly fitted or top-dose-only effect, or another doubt; inactive = no such curve, though single readings can be large; an effect the other way counts as inactive or inconclusive.
SMILES,WRN helicase inh,RECQ1 inh-1,FEN1 inh,APE1 inh,BLM inh,RECQ1 inh-2,others
CSc1ccc(/C=C(/Sc2nnc(-c3ccccc3)o2)C(=O)O)cc1,0,0,0,0,0,-,RECQ1 inh conf=0;RECQ1 ADP FP=0
COc1ccc2c(c1)CCc1c(C(=O)N(C)c3ccccc3)noc1-2,0,4.5µM,0,0,0,0,RECQ1 inh conf=0;RECQ1 ADP FP=?
S=C(NCc1ccco1)Nc1ccc(Oc2ccc(Cl)cc2)cc1,0,?,0,0,0,0,
CCOC(=O)C1CCN(c2c(NCCCN(CC)c3ccccc3)c(=O)c2=O)CC1,0,0,0,0,0,-,
O=C(Cn1cc(SCc2ccccc2F)c2ccccc21)N1CCCCCC1,-,-,0,-,0,-,
O=C(CSc1ncnc2sc3c(c12)CCCC3)c1ccco1,0,?,0,?,0,0,
CCN(CC)c1ccc(/C=N/OCC(=O)Nc2cccc(C)c2)cc1,0,?,0,0,0,56µM,
COc1ccc(C2CC(=O)N(Cc3ccccc3)c3c2c(C)nn3-c2nc(C)cc(C)n2)c(OC)c1 (centres undefined),-,-,0,-,0,-,
CCNc1nc(NCC)n2c(SCC(=O)Nc3cc(Cl)ccc3OC)nnc2n1,0,-,0,?,-,-,
CC(C)(O)C#Cc1ccc(CN2CCCC(CO)(Cc3cccc(Cl)c3)C2)cc1 (centres undefined),0,?,0,0,0,0,
Cc1ccc2c(c1)c1nnc(SCC(=O)N3CCCc4ccccc43)nc1n2CC(=O)O,0,0,0,0,0,-,RECQ1 inh conf=0;RECQ1 ADP FP=?
CCCOc1ccc(/C=C2/C(=O)ON=C2C)cc1OCC,0,-,0,0,0,-,
COc1ccc(NC(=O)c2ccc(CNS(=O)(=O)c3cccc(OC)c3)cc2)cc1,0,35µM,0,0,0,0,
COC(=O)c1scc(-c2ccc(C)cc2)c1S(=O)(=O)N1CCN(c2cccc(Cl)c2)CC1,-,-,0,-,0,-,
CCC(=O)Nc1ccc(CC)cc1-c1nc2ccccc2n(CC(=O)Nc2cccc(Cl)c2)c1=O,-,-,0,-,0,-,
COc1cc(OC)c(C=CC(=O)c2ccccc2O)c(OC)c1,0,-,0,-,-,-,
O=S(=O)(NCCS(=O)(=O)N1CCN(c2ccccc2F)CC1)c1ccc(Cl)cc1,-,-,0,-,0,-,
O=C(O)CCCCCn1c(SCc2cc(=O)n3cc(Cl)ccc3n2)nc2ccsc2c1=O,0,0,0,0,0,-,RECQ1 inh conf=?;RECQ1 ADP FP=?
O=C1OC(c2ccc(F)cc2)=C/C1=C\c1ccc([N+](=O)[O-])o1,-,22µM,-,0,0,-,RECQ1 inh conf=0
COc1ccc(-n2c(=O)c(-c3cccs3)nc3cnc(N4CCNCC4)nc32)cc1,-,?,-,?,0,0,
Cc1ccc(S(=O)(=O)N2CCN(c3nc(-n4c(=O)[nH]c5ccccc54)nc4ccccc34)CC2)cc1,-,-,0,-,-,-,
CCOC(=O)c1cccc(NC(=O)CN2C(=O)CC(C)(C)Sc3ccccc32)c1,-,-,0,-,0,-,
C=CCn1c(SCC(=O)O)nnc1-c1cccs1,0,0,0,0,0,-,RECQ1 inh conf=0;RECQ1 ADP FP=0
O=C(O)CSc1nnc(Cc2ccccc2)n1Cc1ccccc1,0,0,0,0,0,-,RECQ1 inh conf=0;RECQ1 ADP FP=0
S=C(NCCSCc1c(Cl)cccc1Cl)Nc1ccccc1,0,13µM,?,0,0,-,RECQ1 inh conf=0;RECQ1 ADP FP=0
SMILES,WRN helicase inh,RECQ1 inh-1,FEN1 inh,APE1 inh,BLM inh,RECQ1 inh-2,others
CCOC(=O)c1c(-n2c(C)cc(C=O)c2C)sc2c1CCCC2,0,0,0,0,0,-,
c1cc2c3c(c1)CCC[N+]3(C1CCCCC1)CCC2,-,-,0,-,-,-,
CC(=O)Nc1ccc(S(=O)(=O)Nc2cccc(-c3ccc(N4CCC(C)CC4)nn3)c2)cc1,-,-,0,-,0,-,
Cc1ccc(-n2nc(C)c3c2OC(N)=C(C#N)C3c2ccoc2)cc1 (centres undefined),0,?,0,?,0,0,
COc1ccc(NC(=O)CN(C)C(=O)c2cc3c(s2)CCCCC3)cc1,0,-,0,0,0,-,
COc1ccc(NC(=O)c2ccc(OCc3c(C)noc3C)c(OC)c2)cn1,0,0,0,0,0,-,RECQ1 inh conf=0;RECQ1 ADP FP=112µM
Cc1ccc(NC(=O)c2cc(-c3cccs3)nc3ccccc23)c(C)c1,-,-,0,-,0,-,
Cc1ccc2c3c(cccc13)-c1ccccc1C2=O,0,0,?,0,0,-,
CN1C/C(=C/c2ccc(B(O)O)cc2)C(=O)/C(=C/c2ccc(B(O)O)cc2)C1,-,0,-,0,0,-,
Cn1c(=O)c2sccc2n2c(CCCC(=O)Nc3ccc(Oc4ccc(Cl)cc4)cc3)nnc12,-,-,?,-,0,-,
CCN1/C(=C/c2cc[n+](CCCS(=O)(=O)[O-])c3ccccc23)Sc2ccccc21,0,?,?,?,0,56µM,
CC(=O)Nc1ccc2c(c1)C(C)(C)C(C)N2C (centres undefined),0,35µM,0,?,0,79µM,
C(=C\c1ccco1)/c1ccc2ccccc2n1,0,8.9µM,0,?,?,0,RECQ1 inh conf=?;RECQ1 ADP FP=45µM
Cc1nc2c(ccc3nc(NC(=O)C(c4ccccc4)c4ccccc4)sc32)s1,0,25µM,0,?,0,0,
O=C(O)CCSc1nnc(COc2ccc([N+](=O)[O-])cc2)n1-c1ccccc1,0,0,0,0,0,-,RECQ1 inh conf=0;RECQ1 ADP FP=0
O=C(C1=NN[C@@H]2C(=O)N(c3cccc(C(F)(F)F)c3)C(=O)[C@H]12)C(c1ccccc1)c1ccccc1,0,28µM,0,0,0,0,
CCN(CC)C(=O)CC(c1ccc(OC)cc1)c1c(OC)cc(OC)c2c(-c3ccccc3)cc(=O)oc12 (centres undefined),-,20µM,0,?,0,?,
Cc1oc(-c2ccc(C(=O)NCc3ccccc3F)cc2)nc1COc1ccccc1,-,-,0,-,0,-,
O=C(c1ccc(OCCN2CCCCC2)cc1)c1c(-c2ccc(O)cc2)sc2cc(O)ccc12,0,?,0,0,0,0,
COCCn1c(=NC(=O)c2ccc(S(=O)(=O)N3CCc4ccccc4C3)cc2)sc2cc(OC)ccc21,0,0,0,0,0,-,RECQ1 inh conf=0;RECQ1 ADP FP=0
Cc1ccccc1-c1nc(C(N)=O)c2c(n1)n(-c1ccc3c(c1)OCO3)c(=O)n2C,-,-,0,-,0,-,

# Compound activity from PubChem.
